PubChem BioAssay AID623911 (Vanderbilt High Throughput Screening Facility, 2012)
Among all 2,100 compounds or so, about 770 (37%) were called active.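 The calls were made as follows: active = by-eye trace score of 1 for enhancers or -1 for inhibitors, so actives lie on both sides (some results past the limit were not filed as active); inactive = score 0, or 3 fluorescent, or 4 baseline rise.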 The list shows a part of the results.

What follows are molecules tested against G protein-activated inward rectifier potassium channel 2 (Homo sapiens) + G protein-activated inward rectifier potassium channel 1 (Homo sapiens) (UniProt P48051+P48549) (assay: GIRK1/2 thallium flux modulators, retest, confirmation, cell-based, HEK293 rmGlu8/hGIRK1/2, FluoZin-2 (AID 623911)). Conditions: HEK293 rmGlu8/hGIRK1/2, thallium flux FluoZin-2; actives lie on both sides; glutamate co-added at its EC20 level.
Chain of G protein-activated inward rectifier potassium channel 2 (Homo sapiens) + G protein-activated inward rectifier potassium channel 1 (Homo sapiens) (P48051 whole entry, looked up): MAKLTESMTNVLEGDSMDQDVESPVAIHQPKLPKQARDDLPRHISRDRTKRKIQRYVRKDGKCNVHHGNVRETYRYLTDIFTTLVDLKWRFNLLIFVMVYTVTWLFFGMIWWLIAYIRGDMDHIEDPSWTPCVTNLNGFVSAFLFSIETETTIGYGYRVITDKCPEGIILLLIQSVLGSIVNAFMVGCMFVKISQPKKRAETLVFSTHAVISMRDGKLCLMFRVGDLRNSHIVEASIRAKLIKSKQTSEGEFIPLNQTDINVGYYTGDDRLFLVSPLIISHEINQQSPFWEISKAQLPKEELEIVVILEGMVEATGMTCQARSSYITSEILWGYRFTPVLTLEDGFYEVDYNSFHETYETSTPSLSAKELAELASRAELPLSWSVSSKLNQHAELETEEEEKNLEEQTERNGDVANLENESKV
Chain of G protein-activated inward rectifier potassium channel 2 (Homo sapiens) + G protein-activated inward rectifier potassium channel 1 (Homo sapiens) (P48549 whole entry, looked up): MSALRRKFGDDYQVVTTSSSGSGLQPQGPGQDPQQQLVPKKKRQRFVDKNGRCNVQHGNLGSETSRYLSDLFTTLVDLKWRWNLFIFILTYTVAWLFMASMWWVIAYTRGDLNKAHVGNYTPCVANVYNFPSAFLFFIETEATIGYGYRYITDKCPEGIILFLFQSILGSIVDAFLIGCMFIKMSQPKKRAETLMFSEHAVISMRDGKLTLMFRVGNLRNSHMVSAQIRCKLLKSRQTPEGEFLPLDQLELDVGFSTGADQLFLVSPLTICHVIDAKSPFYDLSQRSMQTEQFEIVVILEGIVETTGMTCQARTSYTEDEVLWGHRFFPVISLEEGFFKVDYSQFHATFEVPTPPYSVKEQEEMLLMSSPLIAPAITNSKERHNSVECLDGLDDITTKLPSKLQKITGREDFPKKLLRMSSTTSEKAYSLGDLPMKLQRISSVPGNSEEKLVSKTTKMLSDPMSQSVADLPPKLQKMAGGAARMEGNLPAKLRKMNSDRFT

Manual score, active:
Cc1ccc(C)c(C(=O)c2c(C)nc3sccn23)c1 -1
Cc1ccc(C2C3=C(NCCN=C3c3ccccc3)C(=O)N2c2ccccc2)cc1 (stereo unspecified) -1
Cc1cccc(N=C2NC(=O)/C(=C/C=C/c3ccco3)S2)c1C 1
CC(=O)c1sc(NC(=O)c2cc(-c3ccccc3)nn2-c2ccccc2)nc1C 1
Cc1ccc2nsnc2c1S(=O)(=O)Nc1cccc2nsnc12 1
Cc1ccccc1NC(=S)c1nc2ccccc2[nH]1 1
Cc1sc2nc(CN3CCCC3)nc(N3CCN(S(=O)(=O)c4cccs4)CC3)c2c1C -1
CCOC(=S)NC(=O)c1sc2ccccc2c1Cl 1
Cc1ccc(-n2ncc3c(SCc4ccccc4)ncnc32)cc1 1
COc1ccc(/C=N/n2c(-c3cccs3)n[nH]c2=S)cc1 1
CCCCOC(=O)c1ccc(NC(=S)NC(=O)c2c(Cl)cnn2CC)cc1 1
CCc1cc(C(=O)NNC(=S)Nc2cccc(C)c2)cs1 1
CN(C)S(=O)(=O)c1cccc(NC(=S)Nc2ccc(Cl)cc2Cl)c1 1
Cc1ccc(C)c(N=C2CCCN2Cc2ccccc2)c1C#N -1
O=C(Nc1cccc(Cl)c1)Nc1nccs1 1
COc1ccccc1C(c1nnnn1CCc1ccccc1)N1CCCCCC1 (stereo unspecified) -1
Cc1onc(-c2ccccc2)c1C(=O)NNC(=S)NC(=O)c1ccc(Br)cc1 1
O=C(NNC(=S)Nc1cccc2ccccc12)c1cccc(Br)c1 1
CC(C)Sc1oc(-c2ccco2)nc1S(=O)(=O)c1ccccc1 -1
O=C(c1ccco1)N1CCN(c2ncnc3scc(-c4cccs4)c23)CC1 -1
O=C(N/N=C1/C(=O)c2cccc3cccc1c23)c1ccc(Cl)cc1 1
O=C(NNC(=O)c1sccc1-n1cccc1)c1cccc(Cl)c1 1
COc1ccc2nc(N3C(=O)/C(=C/c4ccccc4)NC3=S)sc2c1 1
CC(C)Cn1cnc2sc3c(c2c1=N)CCCC3 -1
CCCCNC(=S)NC(=O)c1ccc(Cl)cc1Cl 1
N#CCCN(Cc1ccccc1)C(=S)NC(=O)c1ccccc1 1
CCCn1nnnc1NC(=O)c1ccc2ccccc2c1 1
CSc1ccccc1NC(=O)Nc1ccccc1 1
CC1CCN(C(=S)NC(=O)c2ccccc2)CC1 1
CCCn1c(=O)c2ccccc2n2c(SCC(=O)N3CCc4ccccc4C3)nnc12 -1
C=CCNC(=S)Nc1nc2c(cc1C(=O)OCC)CCCC2 1
CCCc1noc2c1/C(=N\O)CC(CC(C)SCC)C2 (stereo unspecified) -1
Cc1ccc(N2C=Nc3ccc(C)c4nc(C)cc2c34)cc1 -1
Cc1ccc(CC(=O)N2CCN(c3cccc(C(F)(F)F)c3)CC2)cc1 1
O=c1c2ccccc2nc(-c2cccc(Cl)c2)n1O 1
CC1(C)Cc2c(sc3[nH]c(=S)n(Cc4ccccc4)c(=O)c23)CO1 1

Manual score, inactive:
Oc1ccc2ccccc2c1N=Nc1ccccn1 0
CCNc1ccc2noc3c2c1C(=O)c1ccccc1-3 0
CC(Nc1ccc(Br)cn1)c1cc(Cl)ccc1O (stereo unspecified) 0
CC(c1ccco1)N(C(=O)c1ccccc1NS(=O)(=O)c1cc([N+](=O)[O-])ccc1Cl)c1ccccn1 (stereo unspecified) 0
CC(/C=N/n1c(C2CCCCC2)n[nH]c1=S)=C\c1ccccc1 0
CCOc1ccc(-c2nnc(NC(=O)CCCOc3cccc(C)c3)o2)cc1 0
Cc1ccccc1Cn1c(-c2cncs2)nc2ccccc21 0
O=C(NC(=S)NCCC1=CCCCC1)c1cncc(Br)c1 0
CCOC(=O)c1oc2nc(C(C)C)c3c(c2c1N)CC(C)(C)OC3 0
O=c1c2ccccc2nc(SCc2cn3ccsc3n2)n1-c1ccc(F)cc1 0
N#Cc1c(-c2ccco2)nc(SCc2ccc(F)cc2)[nH]c1=O 0
O=C(Cn1nc(Cc2ccncc2)c2ccccc2c1=O)N1CCN(C(=O)c2ccco2)CC1 0
Cc1cccc(-n2ncc3c(NCCc4ccc(S(N)(=O)=O)cc4)ncnc32)c1 0
Cc1cc(C)nc(N2CCCC(C(=O)NCCc3ccc(F)cc3)C2)n1 (stereo unspecified) 0
COC(=O)c1cc(=O)n(CCc2ccc(OC)cc2)c(=Nc2ccc(F)c(Cl)c2)s1 0
COc1cc(OC)cc(-c2nnc(Nc3nc4c(F)cccc4s3)o2)c1 0
COc1ccc(-c2nc(C#N)c(NCCCN(C)C)o2)cc1OC 0
CSc1nc(Sc2ccccc2)c2ccccc2n1 0
CC(=O)Nc1nnc(C)s1 0
Clc1cccc(-c2ccc(/C=N/n3cnnc3)o2)c1Cl 0
CCn1c(-c2cc3ccccc3cc2O)n[nH]c1=S 0
O=C(CSc1c[nH]c2ccccc12)NCc1ccc2c(c1)OCO2 -0.5
O=C(OCCN1C(=O)c2cccc3c(N4CCOCC4)ccc(c23)C1=O)c1cccc(Cl)c1 3
Oc1ccccc1CNc1ccc(Br)cn1 0
CN1C(=O)NC(c2ccccc2)C2=C1CN(Cc1ccccc1)C2=O (stereo unspecified) 0
O=C(NC(=S)NCc1ccccc1)c1ccccc1F 0.5
COC(=O)c1nc(NC(C)=O)n[nH]1 0
CCN(CC)c1ccc2cc(C=O)c(=O)oc2c1 3
C=COCCNC(=O)Nc1ccc(Cl)c(Cl)c1 0.5
N#CC1=C(N)Oc2n[nH]c(-c3cccs3)c2C1c1ccoc1 (stereo unspecified) 0
Clc1ccccc1-c1nnc2sc(CCc3ccccc3)nn12 0
COc1ccc(C(C)N2CC34C=CC(O3)C(C(=O)OCC(C)C)C4C2=O)cc1 (stereo unspecified) 0
CC(C)(C)c1ccc(C(=O)NC(=S)Nc2nc3c(s2)CCCC3)cc1 0
COc1ccc(OC)c(Nc2cc(-c3ccccc3)nc(N)n2)c1 -0.5
Cc1ccc(/C=N/Nc2nc(Cl)c(Cl)cc2Cl)s1 0
CN1CCN(C(=S)NC(=O)/C=C/c2cccc3ccccc23)CC1 0
O=C(Nc1ccccc1C(=O)O)c1ccc(NC(=O)c2ccc(Br)o2)cc1 -0.5
CCC(=O)Oc1ccc(C/C(=N\O)c2ccc(O)cc2O)o1 0
Cc1c(Cl)cccc1NC(=S)/C(=C(\[O-])c1ccc(Cl)s1)[n+]1ccccc1 0
O=C(NCc1cccs1)c1cccnc1C(=O)O 0
O=C(O)C1C2C=CC(C2)C1C(=O)NCCc1cccc(Cl)c1 (stereo unspecified) 0.5
CC(C)NS(=O)(=O)c1ccc(OCC(=O)Nc2ccc3c(c2)OCO3)c(Cl)c1 0
CCCCn1c(SCc2nc(N)nc(Nc3ccccc3C)n2)nc2ccccc2c1=O 0
CC(C)C(=O)OCC(=O)Nc1ccc(N=Nc2ccccc2)cc1 0
O=c1c2ccccc2[nH]c(=S)n1C1CCCCC1 0
O=C(c1ccc(COc2c(F)c(F)c(F)c(F)c2F)o1)N1CCN(Cc2ccc3c(c2)OCO3)CC1 0
O=C1NC(=O)/C(=C\c2ccccc2Oc2ccc(F)c(F)c2)S1 0
O=C1/C(=C\c2ccccn2)SC(=S)N1Nc1ncc(C(F)(F)F)cc1Cl 0
CC(C)C(=O)Nc1nnn(C)n1 0
CCn1c(=O)c(C(=O)NCCCO)c(O)c2ccccc21 0
Cc1cccn2c(=O)c(/C=N/O)c(N3CCCC3)nc12 0
COCCCNCCCOc1ccc(Cl)cc1Br 0
COC(=O)C1=C(C)NC(=O)/C1=C\c1ccco1 0
CN(C)/C=C/C(=O)/C=C/c1cn(-c2ncc(C(F)(F)F)cc2Cl)c2ccccc12 0
Cc1ccc(-c2c(C)sc(NC(=O)C3C4CCC(O4)C3C(=O)O)c2C(=O)OC(C)C)cc1 (stereo unspecified) 0
O=C(Nc1ccc(-c2nc3ccccc3o2)cc1)c1cc(-n2cnnc2)ccc1Cl 0
N#CC(c1cccc(Cl)c1)c1ccc2c(C(F)(F)F)cc(C(F)(F)F)nc2n1 (stereo unspecified) 0
C/C(=N\NC(=O)c1ccccc1)c1nc2ccccc2n1C 0
CCc1c(C)sc(NC(=O)CCc2ccc(OC)cc2)c1C(N)=O 0
Cc1ccc(C2c3c(oc4ccc(Cl)cc4c3=O)C(=O)N2CCCN2CCOCC2)o1 (stereo unspecified) 0.5
CN(C)S(=O)(=O)c1cccc(NC(=O)COc2cccc(C#N)c2)c1 0
O=C(CSc1nc(-c2ccccc2)cc(=O)[nH]1)N1CCc2ccccc21 0
CCS(=O)(=O)Nc1ccc(-c2nnc(SCC(=O)c3ccc(NC(C)=O)c(OC)c3)o2)cc1 0
COc1ccc(CN(C)CC(=O)NC(=O)NCc2ccccc2)cc1OC 0
Cc1cc(N2C(=O)C(O)=C(C(=O)c3ccc(C)o3)C2c2cccs2)no1 (stereo unspecified) 0
S=c1[nH]nc(-c2ccco2)n1/N=C/c1cccc(Cl)c1Cl 0
CC(=O)c1ccc(N2CCCC2)c(F)c1 0
CCN(CC)CCn1c(=S)[nH]c2cc(Cl)ccc2c1=O 0
COc1cccc(NC(=O)CSc2nnc(-c3ccoc3C)n2-c2ccccc2)c1 -0.5
Cc1cc2c(cc1C)NC(c1c(C)n(C)n(-c3ccccc3)c1=O)C1=C(CC(C)(C)CC1=O)N2 (stereo unspecified) 3
